{"source": "ChEMBL document CHEMBL1961873", "about": "“Compounds: GSK PKIS; Assays: Nanosyn kinase panel” (2012)"}
{"target": "Tyrosine-protein kinase JAK2 (Homo sapiens) (UniProt O60674)", "sequence (O60674 whole entry)": "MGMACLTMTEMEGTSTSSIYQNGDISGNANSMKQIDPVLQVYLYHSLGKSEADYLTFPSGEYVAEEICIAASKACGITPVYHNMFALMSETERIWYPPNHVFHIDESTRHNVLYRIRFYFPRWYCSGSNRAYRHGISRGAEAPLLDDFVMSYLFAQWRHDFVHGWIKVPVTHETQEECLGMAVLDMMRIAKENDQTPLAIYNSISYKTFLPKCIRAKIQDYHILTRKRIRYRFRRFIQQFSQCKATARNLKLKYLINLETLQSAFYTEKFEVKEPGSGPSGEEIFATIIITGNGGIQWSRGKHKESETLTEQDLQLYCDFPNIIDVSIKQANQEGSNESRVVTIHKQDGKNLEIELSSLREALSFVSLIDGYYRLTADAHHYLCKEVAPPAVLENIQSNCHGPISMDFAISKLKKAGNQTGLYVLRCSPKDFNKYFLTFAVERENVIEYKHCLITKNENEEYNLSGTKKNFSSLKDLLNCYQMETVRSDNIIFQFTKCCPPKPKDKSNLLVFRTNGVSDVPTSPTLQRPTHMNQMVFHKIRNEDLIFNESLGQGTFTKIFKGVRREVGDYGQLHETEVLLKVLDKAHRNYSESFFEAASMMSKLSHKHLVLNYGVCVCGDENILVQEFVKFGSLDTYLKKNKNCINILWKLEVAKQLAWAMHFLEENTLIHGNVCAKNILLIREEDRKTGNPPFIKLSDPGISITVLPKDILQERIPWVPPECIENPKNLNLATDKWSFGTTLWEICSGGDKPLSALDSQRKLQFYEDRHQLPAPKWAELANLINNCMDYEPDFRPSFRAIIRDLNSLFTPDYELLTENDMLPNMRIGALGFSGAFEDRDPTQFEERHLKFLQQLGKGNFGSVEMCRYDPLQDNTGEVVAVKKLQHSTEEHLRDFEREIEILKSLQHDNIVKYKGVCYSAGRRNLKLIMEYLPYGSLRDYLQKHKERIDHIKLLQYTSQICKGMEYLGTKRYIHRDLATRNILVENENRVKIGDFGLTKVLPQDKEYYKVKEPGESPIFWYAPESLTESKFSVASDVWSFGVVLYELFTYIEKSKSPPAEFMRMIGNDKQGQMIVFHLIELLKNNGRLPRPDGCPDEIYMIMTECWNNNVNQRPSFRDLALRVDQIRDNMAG", "settings": "at 1 µM", "units": {"inhibition": "%"}}
{"smiles": "N#Cc1c(NC(=O)c2cccc3ccccc23)sc2c1CCCC2", "inhibition": 1.85}
{"smiles": "CCn1c(-c2nonc2N)nc2cncc(C(=O)N3CCNCC3)c21", "inhibition": 2.86}
{"smiles": "NS(=O)(=O)c1cccc(-c2ccc3c(NC(=O)C4CC4)n[nH]c3c2)c1", "inhibition": -1.18}
{"smiles": "CC1=C(C(=O)Nc2ccc3[nH]ncc3c2)C(c2ccc3ccccc3c2)CC(=O)N1", "note": "(stereo not drawn)", "inhibition": 25.8}
{"smiles": "Cc1nnc(-c2ccc(C)c(-c3ccc(C(=O)Nc4cccc(C#N)c4)cc3)c2)o1", "inhibition": -0.34}
{"smiles": "Cc1nn(C)c2cc(N(C)c3ccnc(Nc4cccc(S(N)(=O)=O)c4)n3)ccc12", "inhibition": 59.5}
{"smiles": "CS(=O)(=O)CCN(CC#N)Cc1ccc(-c2ccc3ncnc(Nc4ccc(OCc5cccc(F)c5)c(Cl)c4)c3c2)o1", "inhibition": 1.26}
{"smiles": "NC(=O)c1cccc(Nc2nccc(Nc3cccc4[nH]ncc34)n2)c1", "inhibition": 57}
{"smiles": "COc1cc2ncn(-c3cc(OCc4ccccc4Cl)c(C(N)=O)s3)c2cc1OC", "inhibition": 0.34}
{"smiles": "Cc1cccc(-c2n[nH]cc2-c2ccc3ncccc3n2)n1", "inhibition": -0.14}
{"smiles": "CCn1c(-c2nonc2N)nc2ccncc21", "inhibition": 0.91}
{"smiles": "COc1cc2ncn(-c3cc(OCc4ccccc4C(F)(F)F)c(C(N)=O)s3)c2cc1OC", "inhibition": 1.84}
{"smiles": "NCc1ccc(-c2nc(-c3ccc(Cl)c(O)c3)c(-c3ccncc3)[nH]2)cc1", "inhibition": 0.75}
{"smiles": "CCN1CCC(CC(=O)Nc2n[nH]c3nc(-c4cccs4)c(Br)cc23)CC1", "inhibition": -2.38}
{"smiles": "Nc1nc(-c2ccc3c(c2)C(=Cc2cc(Br)c(O)c(Br)c2)C(=O)N3)cs1", "inhibition": -1.87}
{"smiles": "COc1ccc(-c2nn3ncccc3c2-c2ccnc(Nc3ccc(Cl)c(C(F)(F)F)c3)n2)cc1", "inhibition": -0.98}
{"smiles": "COc1ccc(COc2ccc(Cc3cnc(N)nc3N)cc2OC)cc1", "inhibition": 4.19}
{"smiles": "[O-][S+]1CCN(Cc2ccc(-c3ccc4ncnc(Nc5ccc(OCc6ccccc6)c(F)c5)c4c3)o2)CC1", "inhibition": 0.64}
{"smiles": "CC(C)=Cc1cccc2c1/C(=N/Nc1ccc(S(N)(=O)=O)cc1)C(=O)N2", "inhibition": 34.2}
{"smiles": "Nc1ncnc2occ(-c3ccc(NC(=O)Nc4cc(C(F)(F)F)cc(C(F)(F)F)c4)cc3)c12", "inhibition": 1.44}
{"smiles": "COc1cc(C)c(NC(=O)CN(C)C)cc1Nc1nc(Nc2cccc(F)c2C(N)=O)c2cc[nH]c2n1", "inhibition": 0.22}
{"smiles": "COC(=O)Nc1nc2cc(Oc3ccc(NC(=O)Nc4cccc(C(=O)O)c4)cc3)ccc2[nH]1", "inhibition": 4.54}
{"smiles": "CS(=O)(=O)Nc1ccc(N/C=C2\\C(=O)Nc3ccccc32)cc1", "inhibition": 1.03}
{"smiles": "CC(=O)Nc1cccc(C#Cc2cncnc2Nc2ccc(OCc3cccc(F)c3)c(Cl)c2)n1", "inhibition": -0.27}
{"smiles": "CN(C)c1cc2c(Nc3ccc4nc(Cc5ccccc5)[nH]c4c3)ncnc2cn1", "inhibition": 1.44}
{"smiles": "COc1ccc(-c2ccncc2)cc1C(N)=O", "inhibition": 3.4}
{"smiles": "O=C(Nc1n[nH]c2nc(-c3ccco3)c(Br)cc12)C1CC1", "inhibition": 1.59}
{"smiles": "CS(=O)(=O)CCNCc1ccc(-c2ccc3ncnc(Nc4ccc(OCc5cccc(F)c5)c(C(F)(F)F)c4)c3c2)o1", "inhibition": 1.17}
{"smiles": "CCn1c(-c2nonc2N)nc2c(C#CC(C)(C)O)nc(CN3CCCC3)cc21", "inhibition": -0.34}
{"smiles": "CCn1c(-c2nonc2N)nc2c(N3CCCC3)nccc21", "inhibition": -1.59}
{"smiles": "CCc1cccc(NC(=O)Nc2ccc(Oc3ccc4nc(NC(=O)OC)[nH]c4c3)cc2)c1", "inhibition": 4.62}
{"smiles": "O=C1Nc2ccc(C(=O)c3ccco3)cc2C1=Cc1cc(Cl)c(O)c(Cl)c1", "inhibition": 6}
{"smiles": "CS(=O)(=O)CCNCc1nc(-c2ccc3ncnc(Nc4ccc(F)c(Cl)c4)c3c2)cs1", "inhibition": 4.99}
{"smiles": "Fc1cccc(COc2ccc(Nc3ncnc4cc(-c5ccc[nH]5)sc34)cc2Cl)c1", "inhibition": 3.62}
{"target": "T1, Tyrosine-protein kinase JAK3 (Homo sapiens) (UniProt P52333)", "T1 sequence (whole entry)": "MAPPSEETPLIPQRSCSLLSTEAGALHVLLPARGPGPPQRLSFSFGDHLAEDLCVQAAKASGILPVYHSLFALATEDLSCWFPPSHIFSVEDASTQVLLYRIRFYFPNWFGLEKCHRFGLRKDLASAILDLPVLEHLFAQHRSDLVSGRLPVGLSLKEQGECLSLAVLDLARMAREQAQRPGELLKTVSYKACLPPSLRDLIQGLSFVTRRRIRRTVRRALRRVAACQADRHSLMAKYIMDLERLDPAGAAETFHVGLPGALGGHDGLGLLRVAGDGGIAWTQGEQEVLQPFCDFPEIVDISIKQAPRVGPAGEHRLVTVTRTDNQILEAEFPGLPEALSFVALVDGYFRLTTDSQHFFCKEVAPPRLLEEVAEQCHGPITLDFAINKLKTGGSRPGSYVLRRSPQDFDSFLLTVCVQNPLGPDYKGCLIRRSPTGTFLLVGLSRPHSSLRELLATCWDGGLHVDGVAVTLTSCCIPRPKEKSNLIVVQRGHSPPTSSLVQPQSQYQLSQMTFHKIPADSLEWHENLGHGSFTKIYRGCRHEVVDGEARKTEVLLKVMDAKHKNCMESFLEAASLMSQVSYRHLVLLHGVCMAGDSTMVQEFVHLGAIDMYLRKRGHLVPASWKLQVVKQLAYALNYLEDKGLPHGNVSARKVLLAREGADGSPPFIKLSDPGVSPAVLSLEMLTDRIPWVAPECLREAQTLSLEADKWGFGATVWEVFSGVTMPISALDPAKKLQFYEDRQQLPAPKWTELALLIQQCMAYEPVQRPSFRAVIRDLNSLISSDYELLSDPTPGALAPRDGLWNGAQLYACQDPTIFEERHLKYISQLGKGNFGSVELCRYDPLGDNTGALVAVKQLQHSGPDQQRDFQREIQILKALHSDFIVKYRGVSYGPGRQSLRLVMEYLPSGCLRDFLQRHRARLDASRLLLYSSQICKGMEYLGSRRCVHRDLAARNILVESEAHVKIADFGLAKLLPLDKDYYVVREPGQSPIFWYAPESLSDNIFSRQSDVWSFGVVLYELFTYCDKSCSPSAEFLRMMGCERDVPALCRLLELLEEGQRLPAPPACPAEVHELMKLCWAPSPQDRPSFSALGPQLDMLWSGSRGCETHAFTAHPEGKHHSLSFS", "settings": "at 0.1 µM", "units": {"inhibition": "%"}}
{"smiles": "N#Cc1c(NC(=O)c2cccc3ccccc23)sc2c1CCCC2", "inhibition": -0.84}
{"smiles": "CCn1c(-c2nonc2N)nc2cncc(C(=O)N3CCNCC3)c21", "inhibition": -0.41}
{"smiles": "NS(=O)(=O)c1cccc(-c2ccc3c(NC(=O)C4CC4)n[nH]c3c2)c1", "inhibition": -0.5}
{"smiles": "CC1=C(C(=O)Nc2ccc3[nH]ncc3c2)C(c2ccc3ccccc3c2)CC(=O)N1", "note": "(stereo not drawn)", "inhibition": 0.88}
{"smiles": "Cc1nnc(-c2ccc(C)c(-c3ccc(C(=O)Nc4cccc(C#N)c4)cc3)c2)o1", "inhibition": -1.17}
{"smiles": "Cc1nn(C)c2cc(N(C)c3ccnc(Nc4cccc(S(N)(=O)=O)c4)n3)ccc12", "inhibition": -0.24}
{"smiles": "CS(=O)(=O)CCN(CC#N)Cc1ccc(-c2ccc3ncnc(Nc4ccc(OCc5cccc(F)c5)c(Cl)c4)c3c2)o1", "inhibition": -5.68}
{"smiles": "NC(=O)c1cccc(Nc2nccc(Nc3cccc4[nH]ncc34)n2)c1", "inhibition": 0.54}
{"smiles": "COc1cc2ncn(-c3cc(OCc4ccccc4Cl)c(C(N)=O)s3)c2cc1OC", "inhibition": 0.35}
{"smiles": "Cc1cccc(-c2n[nH]cc2-c2ccc3ncccc3n2)n1", "inhibition": 0.65}
{"smiles": "CCn1c(-c2nonc2N)nc2ccncc21", "inhibition": -1.14}
{"smiles": "COc1cc2ncn(-c3cc(OCc4ccccc4C(F)(F)F)c(C(N)=O)s3)c2cc1OC", "inhibition": -6.46}
{"smiles": "NCc1ccc(-c2nc(-c3ccc(Cl)c(O)c3)c(-c3ccncc3)[nH]2)cc1", "inhibition": 1.4}
{"smiles": "CCN1CCC(CC(=O)Nc2n[nH]c3nc(-c4cccs4)c(Br)cc23)CC1", "inhibition": 0.48}
{"smiles": "Nc1nc(-c2ccc3c(c2)C(=Cc2cc(Br)c(O)c(Br)c2)C(=O)N3)cs1", "inhibition": 1.19}
{"smiles": "COc1ccc(-c2nn3ncccc3c2-c2ccnc(Nc3ccc(Cl)c(C(F)(F)F)c3)n2)cc1", "inhibition": -0.77}
{"smiles": "COc1ccc(COc2ccc(Cc3cnc(N)nc3N)cc2OC)cc1", "inhibition": 2.12}
{"smiles": "[O-][S+]1CCN(Cc2ccc(-c3ccc4ncnc(Nc5ccc(OCc6ccccc6)c(F)c5)c4c3)o2)CC1", "inhibition": 0.01}
{"smiles": "CC(C)=Cc1cccc2c1/C(=N/Nc1ccc(S(N)(=O)=O)cc1)C(=O)N2", "inhibition": 5.65}
{"smiles": "Nc1ncnc2occ(-c3ccc(NC(=O)Nc4cc(C(F)(F)F)cc(C(F)(F)F)c4)cc3)c12", "inhibition": 0.06}
{"smiles": "COc1cc(C)c(NC(=O)CN(C)C)cc1Nc1nc(Nc2cccc(F)c2C(N)=O)c2cc[nH]c2n1", "inhibition": 0.71}
{"smiles": "COC(=O)Nc1nc2cc(Oc3ccc(NC(=O)Nc4cccc(C(=O)O)c4)cc3)ccc2[nH]1", "inhibition": -3.56}
{"smiles": "CS(=O)(=O)Nc1ccc(N/C=C2\\C(=O)Nc3ccccc32)cc1", "inhibition": 0.43}
{"smiles": "CC(=O)Nc1cccc(C#Cc2cncnc2Nc2ccc(OCc3cccc(F)c3)c(Cl)c2)n1", "inhibition": 2.07}
{"smiles": "CN(C)c1cc2c(Nc3ccc4nc(Cc5ccccc5)[nH]c4c3)ncnc2cn1", "inhibition": -1.29}
{"smiles": "COc1ccc(-c2ccncc2)cc1C(N)=O", "inhibition": -2}
{"smiles": "O=C(Nc1n[nH]c2nc(-c3ccco3)c(Br)cc12)C1CC1", "inhibition": -1.04}
{"smiles": "CS(=O)(=O)CCNCc1ccc(-c2ccc3ncnc(Nc4ccc(OCc5cccc(F)c5)c(C(F)(F)F)c4)c3c2)o1", "inhibition": -0.58}
{"smiles": "CCn1c(-c2nonc2N)nc2c(C#CC(C)(C)O)nc(CN3CCCC3)cc21", "inhibition": 0.46}
{"smiles": "CCn1c(-c2nonc2N)nc2c(N3CCCC3)nccc21", "inhibition": -0.2}
{"smiles": "CCc1cccc(NC(=O)Nc2ccc(Oc3ccc4nc(NC(=O)OC)[nH]c4c3)cc2)c1", "inhibition": -1.05}
{"smiles": "O=C1Nc2ccc(C(=O)c3ccco3)cc2C1=Cc1cc(Cl)c(O)c(Cl)c1", "inhibition": 12.7}
{"smiles": "CS(=O)(=O)CCNCc1nc(-c2ccc3ncnc(Nc4ccc(F)c(Cl)c4)c3c2)cs1", "inhibition": -0.02}
{"smiles": "Fc1cccc(COc2ccc(Nc3ncnc4cc(-c5ccc[nH]5)sc34)cc2Cl)c1", "inhibition": -3.97}
